Experiments:
Type in all cases: functional
Plasmodium falciparum [1] = assay: GSK_TCMDC: Inhibition of Plasmodium falciparum 3D7 in whole red blood cells, using parasite LDH activity as an index of growth. Test compounds present at 2uM
Plasmodium falciparum [2] = assay: GSK_TCMDC: Inhibition of Plasmodium falciparum Dd2 in whole red blood cells, using parasite LDH activity as an index of growth. Test compounds present at 2uM
HepG2 = assay: GSK_TCMDC: Percent inhibition of human HepG2 cell line. Test compounds present at 10uM.

Row | Structure (SMILES) | Inhibition (Plasmodium falciparum [1]) | Inhibition (Plasmodium falciparum [2]) | Inhibition (HepG2)
1 | Cc1cc(=NN=CC=Cc2ccccc2)c2ccc(F)cc2[nH]1 | 100% | 30% | 14%
2 | FC(F)(F)c1ccc2[nH]c(-c3cccc(-c4ccc(CNCc5ccccc5)cc4)c3)nc2c1.O=C(O)C(F)(F)F | 100% | 99% | 25%
3 | O=C(O)C(F)(F)F.O=c1cc(N2CCNCC2)c(Cl)nn1Cc1ccc(NS(=O)(=O)c2ccc(Oc3ccccc3)cc2)cc1 | 100% | 0% | 3%
4 | CN(C)CCCSc1ccccc1NC(=O)C=Cc1ccccc1 | 85% | 0% | 0%
5 | O=C(c1cccc(-c2noc(C(F)(F)F)n2)c1)N1CCN(c2nsc3ccccc23)CC1 | 90% | 81% | 18%
6 | COc1ccccc1N(C)CCNc1cc(C)nc(Nc2ccccc2)n1 | 96% | 13% | 10%
7 | Fc1cccc(Cn2ncc3cc(Nc4ncnc5sc(C#Cc6ncc[nH]6)cc45)ccc32)c1 | 100% | 30% | 31%
8 | COc1cc(C(=O)Nc2cccc(-c3cn4cccc(C)c4n3)c2)cc(OC)c1OC | 99% | 77% | 0%
9 | Cc1cc(Nc2ccc(Cl)cc2)n2nc(C(F)(F)F)nc2n1 | 97% | 95% | 5%
10 | Cc1cc(N2CCCC2)nc(Nc2ccc(NC(=O)c3ccccc3)cc2)n1 | 100% | 65% | 26%
11 | CCc1c(CCNCC/C=C/CCNCCc2ccc(OC)c(OC)c2CC)ccc(OC)c1OC.Cl | 100% | 7% | 41%
